High-throughput results (PubChem)
Shown is part of a subset that was picked to be rich in hits.
TbREL1 primary: TbREL1 inhibition, primary screen; actives 0.49% (n = 89,000); inhibition, % at 9.66 µM; TbREL1 RNA ligation, FRET fluorescence; P86926;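 active means inhibition above the mean inhibition across all screened compounds plus 3 SD, cut at about 11% in these data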;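 further: 0% = plate median of test wells and 100% = NSC42067 control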
Target sequence (P86926 whole entry, looked up): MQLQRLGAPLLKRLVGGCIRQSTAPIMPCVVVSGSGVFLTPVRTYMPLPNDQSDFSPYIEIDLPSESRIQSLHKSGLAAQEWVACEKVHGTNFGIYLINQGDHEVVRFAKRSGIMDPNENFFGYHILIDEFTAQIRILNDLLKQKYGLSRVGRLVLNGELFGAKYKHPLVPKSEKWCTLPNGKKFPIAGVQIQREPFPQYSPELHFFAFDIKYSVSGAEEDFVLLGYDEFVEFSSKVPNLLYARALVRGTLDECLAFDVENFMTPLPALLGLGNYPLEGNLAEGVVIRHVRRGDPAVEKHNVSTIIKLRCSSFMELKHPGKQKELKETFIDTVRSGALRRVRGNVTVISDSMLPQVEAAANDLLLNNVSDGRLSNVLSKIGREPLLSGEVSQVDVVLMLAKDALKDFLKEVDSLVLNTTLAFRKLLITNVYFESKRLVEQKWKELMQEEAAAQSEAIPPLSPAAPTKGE
TbREL1 confirm: TbREL1 inhibition, confirmation. shares compounds with TbREL1 primary. TbREL1 RNA ligation, FRET fluorescence. inhibition, % at 9.66 µM. actives 37% (n = 390);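 active means mean inhibition across replicates above a set limit taken from the earlier primary screen, cut at about 11% in these data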;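 further: 0% = REL1 with substrate and DMSO and 100% = REL1 plus control inhibitor NSC42067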
Active calls of the source: *.

SMILES	TbREL1 primary	others
O=C1C(=O)c2cccnc2-c2ncccc21	43*	TbREL1 confirm=68*
Cc1nn(C(=O)Cn2cc([N+](=O)[O-])cn2)c(C)c1Cl	11*	TbREL1 confirm=4
CCOc1ccccc1OCCN1CCC(Cc2ccccc2)CC1	2
CCOc1ccc(CCNC(=O)c2cc3sccc3n2Cc2cccc(C)c2)cc1OCC	4
COC(=O)c1cc(-c2cccc3ccccc23)c(=O)n2c1CCC2	-1
Cc1cccc2sc(N(CCCN(C)C)C(=O)c3ccc(C(=O)c4ccccc4)cc3)nc12	5
COc1ccc(C(=O)O)cc1S(=O)(=O)N(C)CCc1ccccn1	-1
O=c1c2cc3ccccc3nc2ncn1CCc1ccc(Cl)cc1	2
Cc1cc(NS(=O)(=O)c2ccc(NC(=O)CSc3nnc(-c4ccncc4)n3Cc3ccco3)cc2)nc(C)n1	35*	TbREL1 confirm=0
COc1cccc(CNC(=O)C2CCCN(c3ncccn3)C2)c1OC (stereo not drawn)	1
O=c1c(-c2ccco2)[n+]([O-])c2ccccc2n1OCc1ccccc1	1
Cc1cccc(-c2nnc(SCc3cccc4ccccc34)n2-c2ccc(Cl)cc2)c1	4
CCOc1ccc(-n2c(COc3ccccc3)nnc2SCC(=O)Nc2ccc3c(c2)OCCO3)cc1	5
Cc1nn(-c2ccccc2)c2sc(C(=O)NC3CCCc4ccccc43)cc12 (stereo not drawn)	3
COc1cc(/C=N/NC(=O)c2cccs2)ccc1OCc1ccccc1	0
NS(=O)(=O)c1ccc(NC(=O)c2cc(=O)c3ccccc3o2)cc1	6
CC(C)c1ccc(NC(=O)O[C@H]2CC[C@@]34CCCN3C(=O)CCC[C@H]4[C@H]2C)cc1	-4
O=C1/C(=C\c2ccco2)SC(=S)N1C1CCS(=O)(=O)C1 (stereo not drawn)	19*	TbREL1 confirm=1
Cc1cn(-c2cc(NC(=O)c3ccc(C)c(Nc4nccc(-c5cccnc5)n4)c3)cc(C(F)(F)F)c2)cn1	-2
Cn1c(=O)c2[nH]c(SCC(=O)NCCc3ccc(F)cc3)nc2n(C)c1=O	0
CN(C)[C@@H]1CCN(c2ccc3c(c2)OCCCN(C2CC2)S3(=O)=O)C1	-1
COC(=O)[C@@]12CCCCC=C1N(CCc1ccc(Cl)cc1)C(=O)[C@H]2CC(=O)NCCCCc1ccccc1	5
O=C(c1ccc(-c2ccccc2Cl)o1)N1CCCCCCC1	13*	TbREL1 confirm=4
CC(C)(C)c1ccc(C(=O)Nc2ccc(Cl)cc2)cc1	2
CN=C1NC(=O)/C(=C\c2cc(C)n(-c3ccccc3F)c2C)S1	-3
SMILES	TbREL1 primary	others
CCCCCCC[C@H](N)[C@H](O)C(=O)N(C)[C@@H](CCS(C)=O)C(=O)N[C@@H](Cc1ccc(O)cc1)C(=O)O (stereo partly drawn)	5
COC(=O)C1=C(C)N(Cc2ccccc2)C(=S)NC1c1ccc(Cl)cc1 (stereo not drawn)	-8
CCOC(=O)C1CCN(C(=O)C(C)(C)NC(=O)Nc2ccc(C(F)(F)F)cc2Cl)CC1	-3
CCC(C)(C)C(=O)N1CCC(C(=O)NC2CCCc3ccccc32)CC1 (stereo not drawn)	-2
Nc1cccc2cc(S(=O)(=O)O)ccc12	26*	TbREL1 confirm=10
O=C(O)CCCN1C(=O)/C(=C\c2ccc(-c3nc4ccccc4s3)o2)SC1=S	11
COC(=O)CN1CCN(C(=O)c2csc(-c3ccccc3)n2)CC1	-1
COC(=O)C1CCCN(C(=O)C2CCN(S(=O)(=O)c3ccc([N+](=O)[O-])cc3)CC2)C1 (stereo not drawn)	-1
Cc1cc(NS(=O)(=O)c2ccc(NC(=S)NC(=O)c3ccccc3)cc2)no1	-1
O=[N+]([O-])c1cc(-c2csc(NCCc3nc4cc(C(F)(F)F)ccc4n3CCCO)n2)ccc1Cl	19*	TbREL1 confirm=5
CC(C)CCOc1ccc(-c2c(=O)n(OCc3ccc([N+](=O)[O-])cc3)c3ccccc3[n+]2[O-])cc1	-2
O=C1c2ccccc2C(=O)N1CCOc1ccccc1	0
Cc1cccc(CN(C)CCc2ccccn2)c1	2
CCCC1CCC2(CC1)CCC2OC(=S)Nc1cccc(I)c1 (stereo not drawn)	-1
Cc1ccc2nc(N(CCCN(C)C)C(=O)c3ccc(S(=O)(=O)N4CCc5ccccc5C4)cc3)sc2c1	0
O=C(C1CCCN(S(=O)(=O)c2cc(Cl)ccc2Cl)C1)N1CCCCCC1 (stereo not drawn)	-1
COc1cc(NC(=O)C2CCCN(S(=O)(=O)c3ccc(C)cc3)C2)cc(OC)c1 (stereo not drawn)	1
O=C(CSc1nnc(-c2ccco2)c(-c2ccco2)n1)c1ccccc1	12*	TbREL1 confirm=13*
Nc1ccc(S(=O)(=O)O)cn1	1
Cc1ccc(-c2nn(-c3ccccc3)cc2/C=C/C(=O)O)o1	11*	TbREL1 confirm=4
C=Cc1ccc(C(=O)N(Cc2ccc(F)cc2)C(C(=O)N(C)C2CCCC2)c2ccc(OC)c(OC)c2)cc1 (stereo not drawn)	-3
Clc1ccccc1N1CCN(C2=Nc3ccccc3Sc3ccccc32)CC1	-1
CN=c1scc(C)n1/N=C/c1ccc(O)c(O)c1O	28*	TbREL1 confirm=38*
O=c1c2c(O)cc(O)cc2oc2c(O)ccc(O[C@H]3O[C@@H](CO)[C@H](O)[C@@H](O)[C@@H]3O)c12	5
CCN(CC)c1ccc(NC(=O)CSc2nnc(SCc3ccc(Cl)cc3)s2)cc1	-2
SMILES	TbREL1 primary	others
CN(c1ccccc1)S(=O)(=O)c1cccc(C(=O)NC2CC(C)(C)NC(C)(C)C2)c1	1
CC(C)C[C@H](NC(=O)c1[nH]cnc1C(=O)N[C@@H](Cc1ccccc1)C(=O)OCc1ccccc1)C(=O)OCc1ccccc1	0
CCC(C)NC(=O)CC(C)C (stereo not drawn)	12*	TbREL1 confirm=6
CCn1c2ccccc2c2cc(NC(=O)COC(=O)c3cc(F)ccc3F)ccc21	2
O=C(O)c1cnn2c(C(F)(F)F)cc(-c3ccco3)nc12	6
CC(C)(N[C@@H](Cc1ccccc1)C(=O)NCCCc1ccccc1)C(=O)NCc1ccccc1	-3
COC(=O)C[C@@H]1CC[C@H]2[C@@H](COc3ccc(NC(=O)Nc4ccccc4Cl)cc3C(=O)N2C)O1	-2
CC(C)CN1C(=O)C[C@]2(C(=O)N(C)c3ccc(NC(=O)C(F)(F)F)cc32)C1c1ccccc1 (stereo partly drawn)	-2
COC(=O)C1=C(C)N(CCCC(=O)O)C(=O)NC1c1ccc(C(F)(F)F)cc1 (stereo not drawn)	1
CCC(C)n1c(NC(=O)c2ccccc2)c(C#N)c2nc3ccccc3nc21 (stereo not drawn)	12*
COC(=O)C1=C(C)N(Cc2ccccc2C(F)(F)F)C(=NCc2ccc3c(c2)OCO3)NC1c1cccc(F)c1 (stereo not drawn)	13*	TbREL1 confirm=18*
O=S(=O)(Nc1nc(-c2ccco2)c(-c2ccco2)s1)c1ccc(F)cc1F	31*	TbREL1 confirm=-1
O=C(NC1CC[C@@]23CCCN2C(=O)CCC[C@H]3C1)c1ccccc1 (stereo partly drawn)	-4
CCNC(=O)CCc1nc(-c2ccc(C(C)C)cc2)no1	1
O=C(C1CCC1)N1CCc2cc(S(=O)(=O)N3CCN(c4ccccc4F)CC3)ccc21	-2
C=CCCC(=O)N1CCC(C(=O)NCC2COc3ccccc3O2)CC1 (stereo not drawn)	-5
O=C(C1CCN(S(=O)(=O)c2ccc3[nH]c(=O)oc3c2)CC1)N1CCCC1	5
COC(=O)C1=C(C)N(Cc2ccccc2C(F)(F)F)C(=NCc2ccc3c(c2)OCO3)NC1c1ccc(Cl)cc1 (stereo not drawn)	11
C[C@@H](O[Si](c1ccccc1)(c1ccccc1)C(C)(C)C)[C@H]1C(=O)N[C@H](Cc2cn(S(=O)(=O)c3ccccc3)c3ccccc23)C(=O)N1C	5
CCOc1ccc(-n2c(SCC(=O)c3ccc4ccccc4c3)nnc2-c2cccc(Cl)c2)cc1	4
O=C(NCc1c(F)cccc1F)C1CCCN(c2ncccn2)C1 (stereo not drawn)	2
